The supplement of paper PMC10941209

System: HFF
Experiment: cell viability relative to DMSO control; higher = less cytotoxic
Settings: 1 µM; 72 h
Protocol: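 Single-dose cytotoxicity screen of the MMV Pandemic Response Box at 1 uM on human foreskin fibroblasts (HFF), 72 h at 37 C. Viability measured by MTT (OD 550 nm) and normalised to the DMSO control (% survival).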

Row | Structure (SMILES) | cell viability [%]
1 | COc1ccc(OCc2ccc(COc3c(Cl)cccc3Cl)cc2)c(Cl)c1 | 60.4
2 | Cc1nc(-c2ccc(C3N(C)c4ccc(F)cc4C(=O)N3c3ccccc3)s2)cs1 (configuration not stated) | 65.2
3 | CNc1nc(=O)[nH]cc1F | 68.4
4 | CC(N)C12CC3CC(CC(C3)C1)C2 (configuration not stated) | 63.2
5 | COc1ccc2sc3c(c2c1)NC(C)CNC3=O (configuration not stated) | 82.1
6 | COC(=O)Nc1nc2cc([S+]([O-])c3ccccc3)ccc2[nH]1 (configuration not stated) | 64.6
7 | COc1cccc(N2CCN(C3=Nc4c(F)cccc4[C@H](CC(=O)O)N3c3cc(C(F)(F)F)ccc3OC)CC2)c1 | 55.7
8 | O=C1C=C(c2ccccc2)S(=O)(=O)c2ccccc21 | 67.5
9 | CC(=O)N1c2ccccc2NC2=C(C(=O)CC(C)(C)C2)C1c1ccc(OCc2ccccc2)cc1 (configuration not stated) | 70.4
10 | Nc1cc(N)c2nc(-c3ccccc3)c(Nc3ccc(F)cc3)nc2c1 | 80.1
11 | C[C@@H](O)[C@H](N)C(=O)NS(=O)(=O)c1cccc(-c2ccc3[nH]ncc3c2)c1 | 63.3
12 | O=c1ccc2ncc(=O)n3c2n1CC3CN1CCC(NCc2cc3c(cn2)OCCC3)CC1 (configuration not stated) | 60
13 | Cc1onc(-c2ccccc2Cl)c1C(=O)N[C@@H]1C(=O)N2[C@@H]1SC(C)(C)[C@@H]2C(=O)O | 69
14 | O=C(O)/C=C/C=C/c1cccc(Oc2cc(Cl)cc(Cl)c2)c1 | 63.3
15 | COc1cc(NS(=O)(=O)c2ccc(C)cc2)c2ncccc2c1 | 72.5
16 | O=C(Cn1cnc2ccccc2c1=O)Nc1ccccc1 | 62.8
17 | Oc1cccc(C(Nc2nccs2)c2ccc3cccnc3c2O)c1 (configuration not stated) | 72
18 | O=[N+]([O-])c1cn(Cc2nc(O)nc(O)c2Br)cn1 | 70.3
19 | O=c1cc(NCCCN[C@@H]2CCOc3c(Br)cc(Br)cc32)[nH]c2ccsc12 | 79.4

Row | Structure (SMILES) | cell viability [%]
20 | O=C(O)COc1cccc2c1CC[C@](O)(COC(=O)N(c1ccccc1)c1ccccc1)C2 | 68.5
21 | NC(=O)c1ccc(I)c([N+](=O)[O-])c1 | 71.1
22 | [N-]=[N+]=N[C@H]1C[C@H](n2ccc(=O)[nH]c2=O)O[C@@H]1CO | 69.1
23 | CCOC(=O)Nc1cc(NC(C)CC(C)CN(CC)CC)c2nc(-c3ccccc3)c(-c3ccccc3)nc2n1 (configuration not stated) | 78.5
24 | CC(=O)Oc1ccccc1C(=O)Nc1ncc([N+](=O)[O-])s1 | 62.8
25 | Cc1cc(CCCOc2c(C)cc(-c3noc(C(F)(F)F)n3)cc2C)on1 | 65.5
26 | CCCCCOc1ccc(/C=C2\Oc3c(ccc(O)c3O)C2=O)c(O)c1 | 69.6
27 | CCNC(=O)Nc1cc2c(-c3ccnc(C)c3)ccc(CNC(=O)OC)c2cn1 | 62.7
28 | CC(C)(C)c1ccc(OCCn2nc(C(=O)O)c3ccccc3c2=O)cc1 | 70
29 | CCc1nc2ccccn2c1C(=O)NCc1ccccc1 | 66.8
30 | CCC(CC)[C@H](NC(C)=O)[C@@H]1[C@H](O)[C@@H](C(=O)O)C[C@H]1NC(=N)N | 73.5
31 | NNC(=O)c1ccncc1 | 62.8
32 | Cc1ccc(NC(=O)c2cc(Cl)ccc2O)cc1 | 65.7
33 | O=C(Nc1nnc(-c2ccc(Cl)cc2)o1)c1nc2ccccc2s1 | 65.8
34 | CCOc1ccc(C(=O)NCCc2ccccc2)cc1 | 63.9
35 | CCCCc1ccc(S(=O)(=O)Nc2cc(C)on2)cc1 | 63.3
36 | O=C(Nc1ccccc1C(=O)O)c1cccc(Oc2ccccc2)c1 | 67.4
37 | CC[C@@]1(O)C(=O)OCc2c1cc1n(c2=O)Cc2cc3c(CN(C)C)c(O)ccc3nc2-1 | 50.1
